Screening results from PubChem.
The list is not random: actives were taken first. Their share in the collection is about 2.4%.
D2 PAM-1 = HTS Assay for Positive Allosteric Modulators of the Human D2 Dopamine Receptor: Primary Screen for Potentiators | D(2) dopamine receptor (Homo sapiens), P14416 | HEK293 T-REx D2, calcium flux, EC20 dopamine potentiation | potentiation, % at 10 µM | 340,000 compounds, 0.34% hits;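 active = potentiation over 3 SD above the plate norm, cut at about 30% in these data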; also: 0% is about no effect
Target sequence (P14416 whole entry, looked up): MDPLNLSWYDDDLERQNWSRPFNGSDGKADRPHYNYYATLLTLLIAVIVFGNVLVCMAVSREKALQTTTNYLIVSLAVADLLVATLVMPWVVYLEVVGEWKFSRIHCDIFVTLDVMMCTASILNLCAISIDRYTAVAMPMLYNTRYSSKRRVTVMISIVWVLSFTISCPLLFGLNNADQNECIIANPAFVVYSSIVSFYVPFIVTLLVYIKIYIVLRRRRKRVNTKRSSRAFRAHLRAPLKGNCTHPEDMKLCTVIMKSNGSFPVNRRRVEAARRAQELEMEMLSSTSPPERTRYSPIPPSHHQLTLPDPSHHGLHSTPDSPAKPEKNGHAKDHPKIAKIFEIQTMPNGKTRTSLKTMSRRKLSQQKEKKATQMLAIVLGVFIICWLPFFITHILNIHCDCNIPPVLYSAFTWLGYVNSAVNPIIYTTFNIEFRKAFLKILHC
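Cells plated with tetracycline inducer and held overnight at 30 C; calcium dye loaded 30–90 min at room temperature; baseline taken, compound added and read 180 s; EC20 dopamine then added and read 180 s.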
D2 antagonist = HTS Assay for Allosteric Antagonists of the Human D2 Dopamine Receptor: Primary Screen for Antagonists; HEK293 TREx D2 cells, calcium flux, dopamine EC80; inhibition, % at 10 µM; 340,000 compounds, 2% hits; AID 485344, 2010; in the data active = inhibition above about 30%; inactive = below that, where a call was filed; also: 0% is about no effect
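Measurement of antagonist activity uses fluorescent calcium dye in inducible HEK293 T-REx D2 cells: 10 s baseline, compound addition with 180 s read, EC80 dopamine addition with a further 180 s read.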
D2 ag-1 = Beta-Arrestin HTS for Positive Allosteric Modulators of the Human D2 Dopamine Receptor: Agonists | D(2) dopamine receptor (Homo sapiens), P14416 | DiscoveRx PathHunter D2 beta-arrestin, luminescence, 90 min; 100% = 57 uM dopamine signal | activation, % (test concentration not listed) | 360,000 compounds, 0.084% hits | AID 624465, 2012; in the data active = activation above about 40%
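Agonist mode: compounds alone added to overnight-plated D2 PathHunter cells for 90 min at 37 C, with 57 uM final dopamine (EC100) defining full response. Beta-arrestin recruitment detected by chemiluminescent reagent, read after 1 h at ambient temperature.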
D2 ag-2 = HTS Assay for Allosteric Agonists of the Human D2 Dopamine Receptor: Primary Screen for Agonists; AID 485358, 2010; HEK293 T-REx D2 cells, calcium flux agonist mode; activation, % at 2 µM; D(2) dopamine receptor (Homo sapiens), P14416; 340,000 compounds, 0.53% hits;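 active = activation over 3 SD above normal in the single-dose calcium agonist read, cut at about 30% in these data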; also: 0% is about no effect
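Tetracycline-induced HEK293 Trex cells with D2 receptor force-coupled to calcium signaling, plated overnight at 30 C and loaded with no-wash calcium dye. Calcium flux read kinetically for 180 s after compound addition; responses flag agonists.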
D2 PAM-2 = Beta-Arrestin HTS for Positive Allosteric Modulators of the Human D2 Dopamine Receptor: Potentiators | AID 624464, 2012 | potentiation, % (concentration not given with the values) | 360,000 compounds, 0.23% hits | DiscoveRx D2 beta-arrestin cells, luminescence, 90 min; 100% = 57 uM dopamine signal; in the data active = potentiation above about 50%
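PathHunter beta-arrestin assay in DiscoveRx D2 cells. Compounds were added with an EC20 of dopamine (50 nM final) for 90 min at 37 deg C. Luminescence was read 1 h after detection reagent, with 57 uM dopamine as the EC100 control.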
* marks the source's active call; other numbers are inactive results.

What do the screens show for `O=S(=O)([O-])CCC[n+]1c(/C=C\Nc2ccccc2)oc2ccc(-c3ccccc3)cc21`?
D2 PAM-1: 11; D2 antagonist: -3; D2 ag-2: 52*

How did CCN(C(=O)CSc1nc2ccc(O)cc2c(=O)n1-c1ccc(OC)c(OC)c1)C1CCS(=O)(=O)C1 (stereo unspecified) do in these assays?
D2 PAM-1: 9; D2 antagonist: 43*; D2 ag-1: -1; D2 ag-2: -1; D2 PAM-2: -70

How did O=C(NCc1ccccc1Cl)C1CCCN(c2ncnc3onc(-c4ccc(F)cc4)c23)C1 (stereo unspecified) do in these assays?
D2 PAM-1: 7; D2 ag-2: -1

Results for CCOc1ccc2nc(N3CCCC(C(=O)NCCc4ccc(SC)cc4)C3)sc2c1 (stereo unspecified) ?
D2 PAM-1: 11; D2 ag-2: 1

How did COC(=O)c1ccc(NC(=O)CSc2cn(CC(=O)N3CCCCC3)c3ccccc23)cc1 do in these assays?
D2 PAM-1: 2; D2 ag-2: -1

Results for CCN1C(=O)c2ccccc2Sc2ccc(C(=O)NCCC(C)C)cc21 ?
D2 PAM-1: -26; D2 antagonist: 44*; D2 ag-1: -4; D2 ag-2: 0; D2 PAM-2: -21

What do the screens show for `c1csc(C(c2nnnn2C2CCCC2)N2CCCC3(CCCCC3)C2)c1` (stereo unspecified)?
D2 PAM-1: 7; D2 antagonist: 31*; D2 ag-1: 0; D2 ag-2: 0; D2 PAM-2: -2

Results for CCOC(=O)C1CCN(C(=O)C2CCN(C3=NS(=O)(=O)C(c4ccc(C)c(C)c4)=C3C)CC2)CC1 ?
D2 PAM-1: -3; D2 ag-2: -1

What do the screens show for `CCN(CC)c1ccc(/C=C2/C(=O)c3ccc(C(=O)O)cc3C2=O)cc1`?
D2 PAM-1: -2; D2 antagonist: 28; D2 ag-1: -3; D2 ag-2: 84*; D2 PAM-2: -32

Results for Cc1cccc(-n2c(=O)c3c(n4cnnc24)-c2ccccc2CC32CCCCC2)c1 ?
D2 PAM-1: 41*; D2 antagonist: 31*; D2 ag-1: -2; D2 ag-2: 0; D2 PAM-2: -2

How did Cc1c(CNC2CCCCC2)c(C(=O)O)c(C)n1Cc1ccc(Cl)cc1 do in these assays?
D2 PAM-1: 19; D2 ag-2: 0

Results for CCCS(=O)(=O)N1CCC(C(=O)NCCN2CCC(Cc3ccccc3)CC2)CC1 ?
D2 PAM-1: -21; D2 antagonist: 34*; D2 ag-1: 1; D2 ag-2: 38*; D2 PAM-2: -5

Results for CCc1ccc(-c2nc(CS(=O)CC(=O)NCCN3CCCCCC3)c(C)o2)cc1 (stereo unspecified) ?
D2 PAM-1: 4; D2 antagonist: -3; D2 ag-1: -3; D2 ag-2: 1; D2 PAM-2: -19

How did COCCCN1C(=O)C(CC(=O)NCc2ccco2)CC(C(=O)N(C(C)C)C(C)C)=C1C (stereo unspecified) do in these assays?
D2 ag-1: -6; D2 PAM-2: -6

What do the screens show for `COc1ccc(CN2CCN(C(=O)c3cccs3)CC2)cc1`?
D2 PAM-1: -23; D2 antagonist: 95*; D2 ag-1: 9; D2 ag-2: 81*; D2 PAM-2: 5

What do the screens show for `Cc1cc(S(=O)(=O)N2CCN(c3ccccn3)CC2)ccc1F`?
D2 PAM-1: -5; D2 antagonist: 33*; D2 ag-1: 0; D2 ag-2: 0; D2 PAM-2: 0

How did CCCOc1ccc(OCCOCCN2CCc3ccccc3C2)cc1 do in these assays?
D2 PAM-1: -26; D2 antagonist: 31*; D2 ag-1: 0; D2 ag-2: 14; D2 PAM-2: 1

Results for Cn1cc(CCCC(=O)NCc2ccccc2Cl)c2ccccc21 ?
D2 PAM-1: -2; D2 ag-2: -1

What do the screens show for `N/C(=N\OC(=O)c1ccco1)c1ccccc1`?
D2 PAM-1: 7; D2 antagonist: -7; D2 ag-1: 9; D2 ag-2: 0; D2 PAM-2: inconclusive

How did O=C1C2CCCN2C(=O)N1CCCCN1CCN(c2ccc(F)cc2)CC1 (stereo unspecified) do in these assays?
D2 PAM-1: -20; D2 antagonist: 40*; D2 ag-1: 0; D2 ag-2: 12; D2 PAM-2: -23

Results for O=C(CCC(=O)N1CCOc2ccc(Cl)cc21)NCCCN1CCN(c2ccccc2F)CC1 ?
D2 PAM-1: -15; D2 antagonist: 86*; D2 ag-1: 1; D2 ag-2: 36*; D2 PAM-2: -11

Results for O=C(CN1CCN(S(=O)(=O)c2ccc(Br)cc2)CC1)Nc1ccc(F)cc1F ?
D2 PAM-1: 0; D2 antagonist: 6; D2 ag-1: 5; D2 ag-2: -1; D2 PAM-2: -8

What do the screens show for `CC(=O)Nc1ccc(S(=O)(=O)N2CCC(N3CCN(Cc4ccc(C)cc4)C(=O)C3=O)CC2)cc1`?
D2 PAM-1: 2; D2 ag-2: 0

What do the screens show for `CCN(CCNC(=O)c1ccc(CSc2nc3ccncc3[nH]2)cc1)c1ccccc1`?
D2 ag-1: 0; D2 PAM-2: -6

What do the screens show for `Cc1noc(C)c1-c1ccc(C(=O)NCc2cccnc2)c2occc12`?
D2 ag-1: 6; D2 PAM-2: -6

Results for CC(C)c1ccc(NC(=O)C2(C)Cc3c(-c4ccccc4)ccnc3O2)cc1 (stereo unspecified) ?
D2 ag-1: -6; D2 PAM-2: -11

What do the screens show for `COc1ccc(/C=C\C(=O)NCC(=O)N/N=C/c2cccc(OC)c2O)cc1`?
D2 PAM-1: -16; D2 antagonist: -3; D2 ag-1: -4; D2 ag-2: 1; D2 PAM-2: -14

What do the screens show for `Cc1cccc(NC(=O)CSc2nnc(-c3cnccn3)n2Cc2ccco2)c1`?
D2 PAM-1: 25; D2 antagonist: -12; D2 ag-1: -4; D2 ag-2: 0; D2 PAM-2: -18

How did CCOCC(=O)Nc1nnc(COC)s1 do in these assays?
D2 PAM-1: 8; D2 antagonist: 31*; D2 ag-1: 0; D2 ag-2: 0; D2 PAM-2: -8
